# Experimental data: PubChem BioAssay (NCATS)
# Records with an inconclusive call do not appear. Entries that show only a call come without a potency. The source made the active and inactive calls. The call rests on the fitted dose curve; in most records, active means well fitted inhibition curve with a large enough effect; inconclusive means small, poorly fitted or top-dose-only effect; inactive means flat fitted curve, though single readings scatter.
# Test: qHTS to identify inhibitors of the type 1 interferon - major histocompatibility complex class I in skeletal muscle: primary screen against the NCATS Pharmaceutical Collection (AID 1347407)
# Details: human skeletal muscle cells, IFN-b-induced MHC-I HiBiT luminescence, 24 h; series mostly up to 45.9 µM
# In short: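 Luminescence from HiBiT-tagged endogenous HLA-B*08:01 served as the read-out of IFN-beta-induced MHC class I in CRISPR-engineered C25cl48 myoblasts. Cells received 4 ng/ml IFN-beta plus compound (high final 46 uM, […]) for 24 h.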
# Potency means the concentration at half of the fitted maximal effect.
row,Structure (SMILES),Potency
1,CCOC(=O)C1(c2ccccc2)CCN(CCc2ccc(N)cc2)CC1,inactive
2,CC(Cc1ccccc1)NCCCCl (stereo not drawn),inactive
3,Cc1ccc(N=CN(C)C=Nc2ccc(C)cc2C)c(C)c1,inactive
4,O=C1NCN(c2ccccc2)C12CCN(CCCOc1ccc(F)cc1)CC2,inactive
5,CCC(=O)C(CCN(C)C)(c1ccccc1)c1ccccc1,inactive
6,ClC1=C(Cl)C2(Cl)C(CBr)CC1(Cl)C2(Cl)Cl (stereo not drawn),inactive
7,CCC(OC(C)=O)C(CC(C)NC)(c1ccccc1)c1ccccc1 (stereo not drawn),inactive
8,C[C@]12CC[C@H](O)CC1=CC[C@@H]1[C@@H]2CC[C@]2(C)C(=O)CC[C@@H]12,inactive
9,Nc1ccc(Cl)cc1C(=O)c1ccccc1F,inactive
10,CCCC(C)C1(CC)C(=O)N=C(S)NC1=O (stereo not drawn),inactive
11,C[C@]12CC[C@H]3[C@@H](CCC4=CC(=O)CC[C@@]43C)[C@@H]1CC[C@@H]2C(=O)O,inactive
12,CCc1cc(OC)c(C[C@H](C)N)cc1OC,inactive
13,CCN(CC)C(C)C(=O)c1ccccc1 (stereo not drawn),inactive
14,CCCC[N+]1(C)[C@@H]2CC(OC(=O)[C@H](CO)c3ccccc3)C[C@H]1[C@@H]1O[C@@H]12 (stereo partly drawn),inactive
15,NC1(c2ccccc2)CCCCC1,inactive
16,Nc1ccc(N)cc1,inactive
17,O=C(CBr)Nc1ccc(Cl)cc1C(=O)c1ccccc1F,inactive

row,Structure (SMILES),Potency
1,O=C(CCCCl)c1ccc(F)cc1,inactive
2,NCc1cccnc1,inactive
3,CC1=C2[C@H]3OC(=O)[C@@H](C)[C@@H]3CC[C@@]2(C)C=CC1=O,inactive
4,CC(C)(O)C(Cl)(Cl)Cl,inactive
5,OC(c1ccccc1)(c1ccccc1)C1CCNCC1,inactive
6,CCCCC1C(=O)NC(=O)N(C2CCCCC2)C1=O (stereo not drawn),inactive
7,NC(=O)OCCCc1ccccc1,inactive
8,CC(C)C(Br)C(=O)NC(N)=O (stereo not drawn),inactive
9,C[C@]12CC[C@H]3[C@@H](CC=C4C[C@@H](O)CC[C@@]43C)[C@@H]1CC[C@@H]2O,inactive
10,O=C(CCCN1CCC(n2c(=O)[nH]c3ccccc32)CC1)c1ccc(F)cc1,inactive
11,CCC1(c2cccc(O)c2)CCCCN(C)C1 (stereo not drawn),inactive
12,CC(C)NCC(O)c1ccc(N)c(C#N)c1 (stereo not drawn),inactive
13,CCC(=O)OC1(c2ccccc2)CCN(C)CC1,inactive
14,C[C@@H]1C[C@@H]([C@H](O)CC2CC(=O)NC(=O)C2)C(=O)[C@@H](C)C1,374 nM (active)
15,CCOC(=O)C(c1c(O)c2ccccc2oc1=O)c1c(O)c2ccccc2oc1=O,inactive
16,CNC(C)Cc1ccccc1OC (stereo not drawn),inactive
